# From PubChem
# ELG1 genotox = genotoxicity induction in ELG1-luciferase HEK293T cells; HEK293T ELG1-luciferase reporter, luminescence, 16 h; Potency, µM (titrated, usually from 46 µM), for inactives: at the highest dose activity change, positive = activation, usual class: activators; actives 1.3% (n = 330,000); AID 504466; also: % of control where 0% means no effect; nearly all actives have a fitted effect of over 60% in size
#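 Genotoxic stress is detected as increased luminescence from luciferase-tagged ELG1 in HEK293T cells, measured with ONE-Glo after a 16 hr treatment at 37 °C.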
# KinaseGlo FLuc = Kinase-Glo luciferase inhibition (counter-screen). Q27757. Kinase-Glo luciferase, ATP luminescence, 8 min. Potency, µM (doses to about 38.3 µM), inactives show at the highest dose activity change, negative = inhibition, hits mostly inhibitors. actives 0.28% (n = 200,000). AID 1379; also: % is scaled to controls: 0 for no effect and ±100 for the full control effect; nearly all actives have a fitted effect of over 60% in size
#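 Inhibition of Kinase-Glo luciferase light generation was assessed at 10 uM ATP in pH 7.2 imidazole buffer, with luminescence measured after eight minutes at ambient temperature.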
# NPC1 prom act = activators of NPC1 promoter; AID 485313; actives 2.4% (n = 320,000); Potency, µM (titrated, usually from 9.22 µM), for inactives: top-dose activation, hits mostly activators; Huh7 NPC1 promoter luciferase reporter, 24 h; also: % of control where 0% means no effect; nearly all actives have a fitted effect of over 60% in size
#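 Luminescence read-out of NPC1 promoter-driven luciferase in stably transfected Huh7 cells; compounds delivered in DMSO and left 24 h at 37C, 5% CO2, qHTS titration format.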
# Rab9 prom act = activators of Rab9 promoter; Huh7 Rab9 promoter-luciferase reporter, luminescence, 24 h; Potency, µM (titrated, usually from 9.22 µM), without a hit: at the top dose activation, negative = inhibition, most hits filed as activators; actives 2.8% (n = 320,000); also: % of control where 0% means no effect; nearly all actives have a fitted effect of over 60% in size
#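 Luciferase signal after 10 min detection reagent at ambient indicates Rab9 promoter upregulation; stably transfected Huh7 cells were treated 24 h with compound in DMSO at 37 °C, 5% CO2.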
# SMN2 splice up = increases expression of the SMN2 splice variant; HEK293 SMN2-luciferase splicing reporter, luminescence, 30-36 h; actives 2.8% (n = 210,000); Potency, µM (top dose mostly 46.1 µM), without a hit: top-dose activity change, positive = activation, most hits filed as activators; also: % of control where 0% means no effect; nearly all actives have a fitted effect of over 55% in size
#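 qHTS luciferase splicing reporter: luminescence rises when SMN2 exon 7 is included in transfected HEK293 cells. Compound exposure lasted 30-36 h at 37C, with 4.5 mM final sodium butyrate as control, followed by a ONE-Glo read.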
# FLuc counter = firefly luciferase modulation, counter-screen for miR-21 project. P08659. purified FLuc, Km substrates, luminescence inhibition. Potency, µM (titrated, usually from 57.5 µM), for the others: top-dose activity change, negative = inhibition, most hits filed as inhibitors. actives 6.9% (n = 360,000). AID 588342;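 also: plate controls were vehicle for no effect and reference inhibitor for full effect; nearly all actives have a fitted effect of over 55% in size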
# Target sequence (P08659 whole entry, looked up): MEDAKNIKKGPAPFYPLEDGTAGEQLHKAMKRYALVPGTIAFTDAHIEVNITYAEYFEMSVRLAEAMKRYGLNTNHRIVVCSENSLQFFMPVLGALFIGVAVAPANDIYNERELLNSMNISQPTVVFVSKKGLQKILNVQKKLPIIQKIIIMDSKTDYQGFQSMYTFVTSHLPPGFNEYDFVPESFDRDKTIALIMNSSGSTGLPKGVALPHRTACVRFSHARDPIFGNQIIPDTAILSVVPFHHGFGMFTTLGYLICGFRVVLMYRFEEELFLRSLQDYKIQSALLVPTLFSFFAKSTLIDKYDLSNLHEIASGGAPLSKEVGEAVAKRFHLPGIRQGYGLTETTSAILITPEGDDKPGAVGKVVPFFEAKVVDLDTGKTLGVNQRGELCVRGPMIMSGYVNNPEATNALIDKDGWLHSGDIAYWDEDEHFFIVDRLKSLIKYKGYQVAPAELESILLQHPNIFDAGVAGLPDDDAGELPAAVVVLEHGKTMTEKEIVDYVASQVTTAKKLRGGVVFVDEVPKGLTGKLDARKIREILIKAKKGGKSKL
#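 Purified P. pyralis luciferase (10nM final) with 10uM D-luciferin and 10uM ATP (Km levels) in 50mM Tris acetate pH 7.5, 10mM Mg acetate, 0.01% Tween-20, 0.05% BSA; qHTS 6-point titration, ~60 µM downward; luminescence read.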
# The depositor's hits bear a star; ? = inconclusive; / = not tested or not shown; [ ] = dose if it differs, or a comment. In the library only some 7.3% were active in any assay of this set; here they are far more common. Calls follow the shape of the dose curve; as a rule, active = well fitted curve in the direction sought with a large enough effect; inconclusive = small, poorly fitted or top-dose-only effect, or another doubt; inactive = no such curve, though single readings can be large; an effect the other way counts as inactive or inconclusive. Potency is read from the fitted curve at half-maximal effect.
SMILES,ELG1 genotox,KinaseGlo FLuc,NPC1 prom act,Rab9 prom act,SMN2 splice up,FLuc counter
O=C(Nc1ncccc1O)c1ccc(OCC2CCCO2)cc1 (stereo not drawn),1.16µM*,/,0.794µM*,0.794µM*,/,7.57µM*
CCOCc1nnc(NC(=O)c2ccc(NC(C)=O)cc2)s1,1.4%,0.9%,0.0%,0.3%,-1.1%,-15.1%
CC(C)CC(=O)Nc1ccc(-c2cn3ccsc3n2)cc1,1.16µM*,-28.8%,1.41µM*,0.562µM*,10µM*,1.2µM*
COc1cccc(/C=C2\SC(=S)N(CCC(=O)NC3C=CS(=O)(=O)C3)C2=O)c1 (stereo not drawn),15.9%,/,21.1%,1.8%,/,4.78µM*
CC(C)(C)c1ccc(C(=O)Nc2ccc(C=C(C#N)C#N)cc2)cc1,?,2.4%,?,0.501µM*,?,4.78µM*
CCOc1ccc(NC(=O)c2ccccn2)cc1,?,12.6µM*,?,0.126µM*,0.794µM*,0.477µM*
CC(NCC1COc2ccccc2O1)C(=O)NCc1ccccc1 (stereo not drawn),-1.6%,-4.6%,-2.8%,-1.5%,17.0%,-0.7%
COc1ccccc1CCc1nnc(CCC(=O)N(C)Cc2ccncc2C)o1,-0.9%,2.9%,-0.5%,1.7%,/,2.4%
Cn1c(=O)n(C)c2cc(NC(=O)c3cc4ccccc4o3)ccc21,16.4µM*,3.1%,13.7%,27.9%,/,?
COc1ccccc1N1C(=N)S/C(=C\c2ccc(-c3ccccc3C(=O)O)o2)C1=O,3.2%,1.6%,-3.4%,-2.1%,-5.4%,?
O=C(NCC[C@@H]1C[C@@H]2C=C[C@H]1C2)c1cc(COc2ccc(F)cc2F)on1,-12.0%,/,-1.5%,-2.6%,/,-11.2%
Cc1oc(-c2ccc(Cl)cc2)nc1CSc1nc2ncccc2[nH]1,/,/,/,/,/,-7.1%
O=C(NCc1cccs1)C1CCCN1C(=O)Nc1cccc(Cl)c1 (stereo not drawn),0.3%,0.7%,-5.7%,-4.2%,1.3%,-3.3%
O=C(Nc1ccc(Cl)c(Cl)c1)Nc1ccccn1,?,/,3.16µM*,4.47µM*,/,?
O=C(NNC(=O)C12CC3CC(CC(C3)C1)C2)c1ccccc1O,0.9%,/,-11.2%,-27.5%,/,15.1µM*
C/C(=N\OC(=O)NC1CCCCC1)c1sc(-c2ccccc2)nc1C,-0.1%,-3.7%,9.1%,-6.6%,-54.7%,?
CCn1c2ccccc2c2nnc(SCC(=O)Nc3c(C)n(C)n(-c4ccccc4)c3=O)nc21,-0.6%,0.8%,-2.9%,0.0%,-11.3%,-0.3%
COc1ccc(NC(=O)CC2C(=O)N(c3ccc(OC)cc3)C(=O)N2C(C)C)cc1 (stereo not drawn),12.0%,2.9%,10.3%,6.8%,3.4%,-2.4%
O=C(N/N=C/C(Br)=C\c1ccccc1)c1ccc2nc[nH]c2c1,11.2%,0.1%,2.2%,1.4%,?,12µM*
COc1ccc(NC(=O)c2cc(-c3ccccc3)on2)cc1,11.5%,/,1.4%,1.9%,/,?
COCCNC(=O)/C(C#N)=C/c1cc(C)n(C2CCCCC2)c1C,1.3%,-2.3%,1.78µM*,0.794µM*,6.31µM*,3.01µM*
O=C(N=C1N=C2C=CC(Br)=CN2Cc2ccccc21)c1ccc([N+](=O)[O-])cc1[N+](=O)[O-],?,/,3.55µM*,3.55µM*,/,12µM*
CCN(CC(=O)Nc1c(F)cccc1F)C(=O)CC1CCCC1,1.1%,/,0.8%,-1.9%,/,8.5%
Cc1ccc(-c2nnc(-c3ccc4c(c3)OCO4)o2)cc1,6.51µM*,-5.0%,1µM*,0.708µM*,11.2µM*,1.35µM*
N#Cc1c(SCC(=O)Nc2nc3ccc(Br)cc3s2)sc2c(O)cc(=O)[nH]c12,-0.3%,/,26.0%,25.6%,/,?
SMILES,ELG1 genotox,KinaseGlo FLuc,NPC1 prom act,Rab9 prom act,SMN2 splice up,FLuc counter
Cc1ccc(-c2cc(C(=O)Nc3ccc(S(=O)(=O)Nc4onc(C)c4C)cc3)c3ccccc3n2)cc1,0.7%,9.5%,-1.8%,3.7%,27.2%,13.5µM*
CCOC(=O)c1cc(-c2ccccc2)n(-c2cccc(C(=O)Nc3cccc(C(C)=O)c3)c2)c1C,/,/,/,/,/,-8.7%
COc1ccc(CCC(=O)OCC(=O)Nc2sccc2C#N)cc1,-1.0%,/,/,/,/,/
O=C(CSc1nc2[nH]ncc2c(=O)[nH]1)Nc1ccc(Cl)c(Cl)c1,-7.2%,/,-1.7%,-2.9%,/,-12.1%
Cc1cc(N2CCC(C)CC2)nc2cccc(O)c12,8.3%,-5.2%,3.7%,3.5%,-24.2%,23.9µM*
Cc1noc(NS(=O)(=O)c2ccc(NC(=O)c3oc4ccc(Cl)cc4c3C)cc2)c1C,15.6%,/,-1.7%,16.2%,/,16.9µM*
COc1cccc(Nc2nc(-c3ccc(O)cc3)cs2)c1,?,-2.3%,?,9.7%,0.5%,15.1µM*
N#Cc1sc2nc3c(cc2c1N)CCCC3,15.7%,-0.1%,14.3%,-3.6%,-8.8%,13.5µM*
Cc1nc2ccccc2c(=O)n1/N=C/c1ccc(O)c(O)c1O,-2.7%,/,1.7%,-2.1%,/,?
COc1ccc(-c2nnc(NC(=O)C3CCCN3S(=O)(=O)c3cccs3)o2)cc1 (stereo not drawn),0.0%,/,2.8%,-3.9%,/,-15.5%
Cc1cc(C)c2nc(/N=C(\N)NC(=O)c3ccccc3)nc(C)c2c1,1.0%,/,-4.9%,-7.2%,/,?
Nc1nnc(SCC(=O)Nc2nnc(-c3ccccc3)o2)s1,0.4%,/,0.9%,-1.7%,/,?
O=C1/C(=C/c2ccc(O)c(O)c2)Oc2cc(O)ccc21,14.6µM*,/,?,20.2%,/,15.1µM*
O=C(COc1ccccc1)Nc1nc(-c2ccc(S(=O)(=O)N3CCOCC3)cc2)cs1,-12.1%,-0.4%,-5.9%,2.8%,-38.1%,0.4%
CCC(=O)NNc1ncnc2c1cnn2-c1ccccc1,11.4%,-1.8%,-4.6%,-1.6%,18.9%,6.3%
Cc1ccc(NC(=O)CS(=O)CC(=O)NC(C)CCc2ccco2)cc1Cl (stereo not drawn),0.6%,-0.6%,3.5%,4.1%,-6.8%,0.5%
COCCCNc1ncnc2c1cnn2-c1ccc(F)cc1,/,/,/,/,/,10.7µM*
COc1cccc(NC(=O)CSc2nc(=O)n(CCN(C)C)c3c2CCCC3)c1,-0.2%,/,5.2%,-4.6%,/,4.1%
O=C(Cc1ccc(Br)cc1)N/N=C/c1cccnc1,1.2%,/,-7.6%,-5.2%,/,0.2%
